Experimental data taken from PubChem BioAssay (NCATS).
Results filed as inconclusive are left out. Unmarked numbers belong to inactive results. Activity calls are given as the source filed them. Calls come from the whole dose curve; as a rule, active = well fitted inhibition curve with a large enough effect; inconclusive = small, poorly fitted or top-dose-only effect; inactive = flat fitted curve, though single readings scatter.

test system: Zika virus NS2B-NS3 protease; assay: Primary screen GU AMC qHTS for Zika virus inhibitors (AID 1347154); details: Zika NS2B-NS3 unlinked protease, AMC fluorogenic substrate; series mostly up to 54.1 µM; activity change, negative = inhibition: at the top concentration;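 note: 0% = no-inhibitor control and -100% = no-enzyme control; nearly all actives have a fitted effect of over 70% in size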
Procedure, shortened: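 Unlinked Zika NS2B hydrophilic domain/NS3 protease domain noncovalent complex (25 nM final) in 10 mM Tris-HCl pH 8.0, 0.01% Tween 20, with AMC peptide substrate. Fluorescence (ex 340, em 450 nm) change over 15 min, room temperature; percent inhibition fitted to 4-parameter Hill equation.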

In order of falling “activity change, negative = inhibition” value:
1. CC(=O)Nc1ccc(OCCOCCOc2ccc(NC(C)=O)cc2)cc1  6.29%
2. COc1ccc(C(=O)NCc2ccc(OCCN(C)C)cc2)cc1OC  5.58%
3. CCN1CC(CCN2CCOCC2)C(c2ccccc2)(c2ccccc2)C1=O (configuration not stated)  5.32%
4. CN1C(=O)CC(c2ccccc2)C1=O (configuration not stated)  4.02%
5. CN1C(C)(C)CCCC1(C)C  3.04%
6. CNCc1ccccc1  2.73%
7. CCc1cccc(CC)c1NC(=O)CN(CC(=O)O)CC(=O)O  2.38%
8. COc1ccc(Cc2cnc(N)nc2N)cc1OC  0.915%
9. CCCCCCCC(=O)OCC(O)CO (configuration not stated)  0.755%
10. CCOc1cc(NC(C)=O)ccc1C(=O)OC  0.695%
11. COC(=O)c1ccc(O)cc1  0.569%
12. CCN(CC)CCOC(=O)C(c1ccccc1)c1ccccc1  0.192%
13. CCC(C)(CN(C)C)OC(=O)c1ccccc1 (configuration not stated)  -0.189%
14. CCCOC(=O)c1ccc(N)cc1  -0.834%
15. CCCNC(C)(C)COC(=O)c1ccccc1  -1.13%
16. O=C(O)CNC(=O)c1ccccc1I  -1.3%
17. CCN(CC)CCc1nc(-c2ccccc2)no1  -1.69%
18. Cc1onc(-c2ccccc2)c1-c1ccc(S(N)(=O)=O)cc1  -2%
19. NC(=O)N[C@@H](CCC(=O)O)C(=O)O  -2.22%
20. O=C1c2cccc(O)c2C(=O)c2c(O)cccc21  -2.23%
21. CCCCCC(C)N (configuration not stated)  -2.31%
22. O=C1C(c2[nH]c3ccccc3c2O)=Nc2ccccc21  -2.43%
23. C=CCOc1ccccc1OCC(O)CNC(C)C (configuration not stated)  -2.79%
24. Cc1cccc(C)c1NC(=O)CC12CCCN1CCC2  -3%
25. CN[C@@H]1[C@H](O)[C@H](NC)[C@H]2O[C@@]3(O)C(=O)C[C@@H](C)O[C@H]3O[C@@H]2[C@H]1O  -3.26%
26. CC(=O)NCc1c(I)c(NC(C)=O)c(I)c(C(=O)O)c1I  -3.69%
27. O=C(c1ccccc1)C(O)c1ccccc1 (configuration not stated)  -3.72%
28. Cc1ccccc1N=Nc1ccc(N=Nc2c(O)ccc3ccccc23)c(C)c1  -4.01%
29. Cc1c(NC(=O)c2cccnc2)c(=O)n(-c2ccccc2)n1C  -4.3%
30. Cc1cc(=O)[nH]c(=S)[nH]1  -4.74%
31. Cc1ccsc1/C=C/C1=NCCCN1C  -7.69%
32. NS(=O)(=O)c1cc2c(cc1C(F)(F)F)NCNS2(=O)=O  -9.75%
33. Cc1ncc(CO)c(CN)c1O  -11.9%

With `NC(N)=NCCN1CCCCCCC1` the activity change, negative = inhibition was -2.2% [at 0.59 µM].

In the case of `C[C@@H](N)C(=O)O`, the Potency is reported as “inactive”.
`O=C(O)CCCc1ccccc1` was tested, and the Potency was “inactive”.

For `CC(C)C[C@@H](N)C(=O)O`, the “activity change, negative = inhibition” value was -2.56% [at 25.8 µM].
